“And” between values parts separate entries of the source, which are not always exact repeats. Identical values can stand only once. Results filed as inconclusive are left out. A number with no mark means an inactive call. The source made the active and inactive calls. Calls follow the shape of the dose curve; as a rule, active = well fitted cell-killing curve with a large enough effect; inconclusive = small, poorly fitted or top-dose-only effect, or effect the other way; inactive = flat fitted curve, though single readings scatter.
Assay: qHTS assay for cell viability of HEK293 cells (AID 743288); also: nearly all actives have a fitted effect of over 50% in size
Conditions: ATP luminescence (CellTiter-Glo), 18 h; max response: stronger effect = lower value
Text: National Center for Advancing Translational Sciences [NCATS]
NIH Chemical Genomics Center [NCGC]
U.S. Environmental Protection Agency [EPA]
National Institutes of Environmental Health Sciences [NIEHS]
National Toxicology Program [NTP]
U.S. Food and Drug Administration [FDA]
The CellTiter-Glo Luminescent Cell Viability Assay (Promega, Madison, WI) is a homogeneous method to determine the number of viable cells in culture based on quantitation of the ATP present, which signals the presence of metabolically active cells. This cell viability assay was used to screen environmental chemicals in the Hek293 cell line.
Tox21 Assay Protocol Summary:
Cell viability after compound treatment was measured using a luciferase-coupled ATP quantitation assay (CellTiter-Glo viability assay, Promega, Madison, WI) in parental HEK293 cells. Total intracellular ATP content corresponds to the number of metabolically competent cells after compound treatment. The cells were dispensed at 2,000 cells/5 uL/well in 1,536-well white/solid bottom assay plates using a Flying Reagent Dispenser (Aurora Discovery, San Diego, CA). The cells were incubated a minimum of 5 h at 37 C, followed by the addition of 23 nL of compounds dissolved in DMSO, positive controls or DMSO only using a pintool work station (Kalypsys, San Diego, CA). The assay plates were incubated for 18 h at 37 C, followed by the addition of 5 uL/well of CellTiter-Glo reagent. After 30 min incubation at room temperature, the luminescence intensity of the plates was measured using a ViewLux plate reader (PerkinElmer, Shelton, CT).
% is scaled to controls: 0 for no effect and ±100 for the full control effect; potency is read from the fitted curve at half-maximal effect.

Compared with `Nc1cc(C(=O)O)c(O)c(S(=O)(=O)O)c1`, `Nc1ccc(-c2ccc(N)c(O)c2)cc1O` is lower in max response: -1.32% for the first, -18.5% for the second.

Going from `CCC(Cl)CC(Cl)C(Cl)C(Cl)C(Cl)C(C)Cl` (stereo not given) to `CCc1ccc(C(c2ccc(CC)cc2)C(Cl)Cl)cc1`, the max response falls from 0.239% to -18.5%.

First: NC(=O)c1ccc([N+](=O)[O-])cc1
Second: O=C(Cl)c1ccc([N+](=O)[O-])cc1
The max response of the first is higher: 4.95% for the first, 0.724% for the second.

Compared with `C[Si](C)(C)Cl`, `CC(C)S` is lower in max response: -4.36% for the first, -8.12% for the second.

Compared with `C=CC(=O)CC`, `C/C(Cl)=C/CCl` is lower in max response: -3.35% for the first, -11.4% for the second.

Compared with `CCN(CC)c1ccc2c(C)cc(=O)oc2c1`, `Cc1ccc2ccc3cccc4ccc1c2c34` is lower in max response: -1.15% for the first, -6.64% for the second.

First: C=Cc1cccc(C)c1
Second: Cc1cccnc1
The max response of the first is higher: 2.72% for the first, -8.35% for the second.

First: O=C(O)/C=C/c1ccc(/C=C/C(=O)O)cc1
Second: CC(=O)OC(C(=O)c1ccccc1)c1ccccc1 (stereo not given)
The max response of the first is lower: -14.7% for the first, -11.3% for the second.

First: c1ccc2ncccc2c1
Second: Nc1ccccc1O
The max response of the first is lower: -7.69% for the first, -3.09% for the second.

Going from `C=CC1CO1` (stereo not given) to `CC(=O)OCc1ccc2c(c1)OCO2`, the max response falls from -1.41% to -6.03%.

Going from `CCCCC(CC)COCCCN` (stereo not given) to `CCCCCCN`, the max response falls from 10.2% to -3.69%.

Compared with `O=[N+]([O-])c1cccc(I)c1`, `O=[N+]([O-])c1ccc(F)cc1F` is higher in max response: -9.2% for the first, 3.6% for the second.

First: CCCCCCCC/C=C\CCCCCCCC(=O)N(CCO)CCO
Second: CCCCCCCCOc1ccc(C(=O)O)cc1
The max response of the first is lower: -16% for the first, 8.21% for the second.

First: COc1ccc(C(=O)Nc2ccccc2)cc1[N+](=O)[O-]
Second: Nc1ccc(N=Nc2ccccc2)c(N)c1
The max response of the first is higher: -5.07% for the first, -22.9% for the second.

Compared with `c1cc2c3c(c1)ccc1cccc(c13)C2`, `c1ccc(CSCc2ccccc2)cc1` is lower in max response: 3.07% for the first, 1.27% for the second.

First: Nc1cnn([C@@H]2O[C@H](CO)[C@@H](O)[C@H]2O)c(=O)n1
Second: C/C=C/C=C/C=O
The max response of the first is higher: 3.95% for the first, -1.13% for the second.

With `O=Nc1ccc(Nc2ccccc2)cc1` the Potency was 39.8 µM (active) and 20 µM (active).
In the case of `O=[N+]([O-])c1cc(N(CCO)CCO)ccc1NCCO`, the Potency is reported as 44.7 µM (active).

With `CC(CCC(=O)O)(c1ccc(O)cc1)c1ccc(O)cc1` the max response was -3.82% and -8.09%.
In the case of `CCCCOC(=O)COc1ccc(Cl)cc1Cl`, the max response is reported as -2.46% and -7.81%.
For `Brc1cc(Oc2cc(Br)c(Br)c(Br)c2Br)c(Br)c(Br)c1Br`, the max response was -20.8% and -10.9%.
For `CC(=O)CC(=O)Nc1ccccc1`, the max response was 2.12% and -0.894%.
In the case of `COc1cc(-c2ccc(N=C=O)c(OC)c2)ccc1N=C=O`, the max response is reported as -1.14% and -5.75%.
In the case of `CC(=O)OC1CC(C)OC(C)O1` (stereo not given), the max response is reported as -1.36% and -5.57%.

Source: PubChem BioAssay (NCATS)
